High-throughput results (PubChem BioAssay)
ERAP1 inh: human ERAP1 aminopeptidase inhibitors, primary screen, biochemical, single point, plate reader; inhibition, % at 10.7 µM; recombinant ERAP1, Leu-AMC fluorescence, 60 min; actives 0.15% (n = 340,000); Endoplasmic reticulum aminopeptidase 1 (Homo sapiens), Q9NZ08;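 active = mean replicate inhibition of at least 30%, or all replicates individually reaching that 30% level; inactive = mean below 30% and not every replicate reaching it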;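 also: 0% = neutral control wells and 100% = L-leucinethiol positive control wells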
AF4-AF9 inh: inhibitors of AF4 peptide binding to AF9, primary screen, biochemical, AlphaScreen, biotin-AF4 peptide, FLAG-AF9, single point; inhibition, % at 10 µM; actives 0.47% (n = 350,000);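 active = every replicate reaching a set inhibition limit, whatever the replicate mean, cut at about 25% in these data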;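 also: 0% = plate neutral control median and 100% = total signal loss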
RAD52 anneal inh: RAD52 DNA annealing inhibitors, primary screen, biochemical, FRET, single point, set 2 | DNA repair protein RAD52 homolog (Homo sapiens), P43351 | recombinant RAD52 DNA annealing, FRET fluorescence | inhibition, % at 18.7 µM | actives 0.46% (n = 360,000) | AID 651710, 2012;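 active = every replicate showing at least 50% inhibition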
Target sequence (P43351 whole entry, looked up): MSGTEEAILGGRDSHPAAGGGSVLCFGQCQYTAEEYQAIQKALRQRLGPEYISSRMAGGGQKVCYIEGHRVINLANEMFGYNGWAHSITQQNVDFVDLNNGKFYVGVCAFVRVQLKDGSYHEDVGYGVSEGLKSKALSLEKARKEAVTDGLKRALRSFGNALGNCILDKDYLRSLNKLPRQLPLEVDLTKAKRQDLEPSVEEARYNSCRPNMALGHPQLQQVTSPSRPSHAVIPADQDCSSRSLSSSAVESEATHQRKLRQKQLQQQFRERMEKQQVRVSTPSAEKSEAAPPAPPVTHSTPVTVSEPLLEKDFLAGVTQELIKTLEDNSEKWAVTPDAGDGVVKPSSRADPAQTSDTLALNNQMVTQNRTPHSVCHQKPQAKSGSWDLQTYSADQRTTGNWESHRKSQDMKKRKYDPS
FGF22 binding: binders of human FGF22 protein, primary screen, FGF22 synaptogenesis inhibitor project, biophysical, thermal shift, single point. activity (Tm shift, normalised), % at 9.99 µM. AID 651658, 2012. Fibroblast growth factor 22 (Homo sapiens), Q9HCT0. actives 1.5% (n = 340,000). recombinant FGF22 thermal shift, SYPRO orange fluorescence; percent of sucrose octasulfate shift, DMSO zero;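 active = mean Tm shift, scaled 0 neutral to 100 positive control, at about 1.3% or above, every replicate too, limit read from the data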
Target sequence (Q9HCT0 whole entry, looked up): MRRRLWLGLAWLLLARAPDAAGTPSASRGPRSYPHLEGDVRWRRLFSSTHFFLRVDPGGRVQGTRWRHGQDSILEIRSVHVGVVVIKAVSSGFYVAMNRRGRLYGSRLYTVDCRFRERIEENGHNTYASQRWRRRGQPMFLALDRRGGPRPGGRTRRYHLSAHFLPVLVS
DENV2 CPE: inhibitors of DENV2 cytopathic effect, primary screen, cell-based, plate reader, single concentration; DENV2-infected cells, cytopathic effect rescue; CPE inhibition, % at 9.99 µM; actives 1.7% (n = 350,000); AID 651640, 2012; in the data active = CPE inhibition above about 20%, passing the limit was not always enough; tested in BHK-21 cells;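 also: 0% = median of neutral control wells and 100% = median of positive control wells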
Numbers without * were called inactive; ? = inconclusive; . = no result shown; ! = not confirmed by another sample. Only some compounds are listed: those with a hit (about 4% of all), similar ones and a draw of the others.

SMILES	ERAP1 inh	AF4-AF9 inh	RAD52 anneal inh	FGF22 binding	DENV2 CPE
Cc1ccc(-c2cnc3c(c2)C(=O)N([C@@H](C)CO)C[C@@H](C)[C@H](CN(C)C(=O)Cc2ccccc2)O3)cc1	-2	-2	17	0	-6
COCC(=O)Nc1ccc2c(c1)OC[C@@H](C)N(Cc1cccnc1)C[C@H](C)[C@H](OC)CN(C)C2=O	2	-1	-9	0	-4
Cn1cnc(S(=O)(=O)N[C@H]2CC[C@H](CC(=O)NCC3CCCCC3)O[C@H]2CO)c1	-1	-2	-5	0	80*
C[C@H](CO)N1C[C@H](C)[C@@H](CN(C)C(=O)CN(C)C)Oc2ncc(-c3ccc(F)cc3)cc2C1=O	11	0	9	0	0
CN(C)C(=O)C[C@@H]1CC[C@@H]2[C@H](COC[C@H](O)CN2S(=O)(=O)c2ccccc2)O1	1	-5	0	0	3
COCC(=O)Nc1ccc2c(c1)C(=O)N(C)C[C@H](OC)[C@H](C)CN(C(=O)c1ccccn1)[C@H](C)CO2	1	3	-25	0	31*
C[C@@H]1CN([C@H](C)CO)C(=O)c2cc(C#Cc3cccnc3)cnc2O[C@@H]1CN(C)C(=O)CN(C)C	2	-12	2	0	35*
CC(C)CC#Cc1cnc2c(c1)C(=O)N([C@H](C)CO)C[C@@H](C)[C@@H](CN(C)C(=O)c1ccc(F)cc1)O2	-3	0	2	0	21*
O=C(Oc1ccc(F)cc1)c1ccc2c(=O)n3c(nc2c1)CCC3	32*	-4	-14	0	-8
CCN1CCN(CCCNC(=O)CCc2nc(-c3ccc(OC)cc3)no2)CC1	-3	-3	-6	43*	?
CCOc1ccc(N(CC(=O)Nc2cccc(C)c2)S(C)(=O)=O)cc1	-2	-4	9	0	43*
C[C@H]1CCCCO[C@H](CN(C)C(=O)Nc2ccc(C(F)(F)F)cc2)[C@@H](C)CN([C@@H](C)CO)C(=O)c2cc(NC(=O)c3ccncc3)ccc2O1	0	-1	-19	.	-1
C[C@H]1CN([C@@H](C)CO)C(=O)Cc2cc(NC(=O)CCCCCC(=O)Nc3ccccc3N)ccc2O[C@H]1CN(C)C(=O)Nc1cccc2ccccc12	.	.	-2	0	28*
O=C(CN1C(=O)c2ccccc2C1=O)Nc1cc([N+](=O)[O-])ccc1O	2	-2	-9	44*	1
CC(C)[C@H](NC(=O)c1ccco1)C(=O)OCC(=O)Nc1ccc(F)cc1	-1	-1	5	0	-1
O=C(CNC(=O)c1ccccc1Br)N/N=C/c1cc(Br)ccc1O	-1	-8	-6	44*	3
CN(Cc1ccccc1)C(=O)CN1C(=O)NC2(CCCc3sccc32)C1=O (stereo not given)	1	2	-8	43*	.
O=C(NC1CCCC1)N1CC2(C1)[C@@H](c1ccccc1)[C@@H](CO)N2S(=O)(=O)Cc1ccccc1	.	-1	-1	.	-3
O=C1CCCCCN1C(=O)c1ccccc1	-3	0	-12	43*	-8
COc1cccc(CNC(=O)C[C@H]2C=C[C@H](NC(=O)C3CCC3)[C@H](CO)O2)c1	-3	-1	-2	0	5
COc1ccc(S(=O)(=O)Nc2ccc3c(c2)C(=O)N([C@H](C)CO)C[C@H](C)[C@H](CN(C)Cc2ccc4c(c2)OCO4)O3)cc1	-1	1	10	0	13
C[C@@H]1CCCCO[C@@H](CN(C)Cc2ccncc2)[C@H](C)CN([C@@H](C)CO)C(=O)c2cc(NC(=O)c3ccncc3)ccc2O1	2	-2	11	0	-1
COc1ccc2c3c([nH]c2c1)[C@H](CO)N(C(=O)CN1CCOCC1)CC31CN(Cc2ccccc2)C1	3	8	-9	0	52*
CC(C)c1ccc(Nc2c([N+](=O)[O-])c(=O)n(C)c3ccccc23)cc1	.	1	-7	0	2
C[C@H](CO)N1C[C@H](C)[C@H](CN(C)Cc2ccccc2)Oc2ccc(N(C)C)cc2CC1=O	1	2	-3	0	5
SMILES	ERAP1 inh	AF4-AF9 inh	RAD52 anneal inh	FGF22 binding	DENV2 CPE
C[C@@H]1CCCCO[C@@H](CN(C)CC2CC2)[C@@H](C)CN([C@H](C)CO)C(=O)c2cc(NC(=O)Nc3ccc4c(c3)OCO4)ccc2O1	0	19	30	0	-2
O=C(NC[C@@H]1CC[C@@H]2[C@@H](CN2Cc2nccs2)O1)C1CCC1	2	-2	-4	.	-7
CCCC#Cc1ccc([C@@H]2[C@H]3CN(Cc4cncnc4)CCCCN3[C@H]2CO)cc1	-2	5	-29	0	29*
O=[N+]([O-])c1ccc(Oc2ccc(Oc3ccc(C(F)(F)F)cn3)cc2)nc1	1	1	-1	0	-6
Cc1ccc(Nc2c(-c3ccccn3)nc3cc(C)ccn23)cc1	-5	37*	8	0	-7
COC(=O)[C@@H](NC(=O)/C=C/c1ccc(OC)cc1)C(C)C	1	0	0	43*	-3
COc1ccc(C(=O)OCC(=O)Nc2nnc(-c3ccccc3)o2)cc1	-1	-3	-25	0	-8
Cc1ccc(SCC(=O)OCC(=O)NCCC2=CCCCC2)cc1	-2	-4	-7	0	-1
O=C(Nc1cccc(C(=O)O)c1)/C(=C\c1ccccc1)NC(=O)c1ccco1	-14	0	-67	0	27*
O=C(c1ccc(F)cc1)N1CC(=O)N2[C@H](C1)[C@H](c1ccc(C#CC3CCCC3)cc1)[C@@H]2CO	-1	2	-4	.	-12
COc1ccc(S(=O)(=O)Nc2ccc3c(c2)C(=O)N([C@H](C)CO)C[C@@H](C)[C@H](CN(C)Cc2ccc(Cl)c(Cl)c2)OCCCC[C@H](C)O3)cc1	.	.	.	0	-23
O=C(C[C@@H]1CC[C@H](NC(=O)c2ccc3c(c2)OCO3)[C@@H](CO)O1)NCc1ccc(F)cc1	1	0	-3	0	32*!
O=C(NC1CCC1)[C@@H]1[C@@H](CO)[C@@H]2Cn3c(ccc(C4=CCCC4)c3=O)[C@@H]2N1C(=O)C1CCCC1	-9	0	-28	0	-11
